Assay [1] can be described thus: ATG_ISRE_CIS: Attagene CIS-FACTORIAL HepG2 Assay for human Interferon Regulatory Factor 1 (IRF1) binding to an Interferon-Stimulated Response Element (ISRE) (AID 2282948). The following applies: HepG2 ISRE cis-reporter (Attagene), mRNA transcription readout; actives raise or lower the signal. The gist of the method:
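Multiplexed mRNA reporter readout in human liver HepG2 cells: cis-element-driven reporters transfected, compound added for 24 h, transcripts amplified, fluorescently labelled and sized by capillary electrophoresis; curve fitting bidirectional against DMSO.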

The nature of assay [2]: ATG_M_32_CIS: Attagene CIS-FACTORIAL HepG2 Assay for M32 Transcription Factor (Internal Marker) (AID 2282949).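 Further: background control marker of the multiplexed CIS panel rather than a real target.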 The following applies: HepG2 Attagene cis-factorial M32 reporter, mRNA; actives raise or lower the signal. The method, boiled down:
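HepG2 transfectants (cis-regulated reporter transcription units) dosed 24 h. Reporter mRNA by RT-PCR plus CE, analysed as gain or loss relative to DMSO.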

Assay [3] deals with Hepatocyte nuclear factor 6 (Homo sapiens) (UniProt Q9UBC0). Put plainly: ATG_HNF6_CIS: Attagene CIS-FACTORIAL HepG2 Assay for human Hepatocyte Nuclear Factor 6 (HNF6) (AID 2282952). The following applies: HepG2 Attagene cis-factorial HNF6 reporter transcription; actives raise or lower the signal. The gist of the method: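 Endogenous factor activity read in transiently transfected HepG2 via promoter-regulated reporter transcripts. RNA harvested 24 h post-dosing, reverse-transcribed, PCR-amplified, FAM-labelled, HpaI-digested and resolved by capillary electrophoresis; fitted in both directions against DMSO.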
Hepatocyte nuclear factor 6 (Homo sapiens), sequence (Q9UBC0 whole entry, looked up): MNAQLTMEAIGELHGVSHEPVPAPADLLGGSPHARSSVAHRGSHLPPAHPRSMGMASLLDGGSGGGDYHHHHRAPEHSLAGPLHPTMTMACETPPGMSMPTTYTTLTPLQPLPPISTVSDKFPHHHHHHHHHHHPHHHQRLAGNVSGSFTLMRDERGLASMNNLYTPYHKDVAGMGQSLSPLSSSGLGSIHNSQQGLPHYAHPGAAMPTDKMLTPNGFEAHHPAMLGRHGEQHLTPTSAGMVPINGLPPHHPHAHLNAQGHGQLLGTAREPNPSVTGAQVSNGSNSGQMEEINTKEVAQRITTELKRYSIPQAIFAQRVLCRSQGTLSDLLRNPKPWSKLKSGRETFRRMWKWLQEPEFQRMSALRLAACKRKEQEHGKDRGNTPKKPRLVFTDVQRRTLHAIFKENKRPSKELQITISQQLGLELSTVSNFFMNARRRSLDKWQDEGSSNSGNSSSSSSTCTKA

In assay [4] the target is Heat shock factor protein 1 (Homo sapiens) (UniProt Q00613). Nature of the assay: ATG_HSE_CIS: Attagene CIS-FACTORIAL HepG2 Assay for human Heat Shock Transcription Factor 1 (HSE) (AID 2282953). The following applies: HepG2 HSE cis-reporter, Attagene RNA transcription; actives raise or lower the signal. The gist of the method: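 After a 24 h incubation with test chemical, transfected HepG2 cells were harvested for RNA; reporter transcripts were measured by RT-PCR and capillary electrophoresis. Values reflect gain or loss of signal relative to DMSO.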
Heat shock factor protein 1 (Homo sapiens), sequence (Q00613 whole entry, looked up): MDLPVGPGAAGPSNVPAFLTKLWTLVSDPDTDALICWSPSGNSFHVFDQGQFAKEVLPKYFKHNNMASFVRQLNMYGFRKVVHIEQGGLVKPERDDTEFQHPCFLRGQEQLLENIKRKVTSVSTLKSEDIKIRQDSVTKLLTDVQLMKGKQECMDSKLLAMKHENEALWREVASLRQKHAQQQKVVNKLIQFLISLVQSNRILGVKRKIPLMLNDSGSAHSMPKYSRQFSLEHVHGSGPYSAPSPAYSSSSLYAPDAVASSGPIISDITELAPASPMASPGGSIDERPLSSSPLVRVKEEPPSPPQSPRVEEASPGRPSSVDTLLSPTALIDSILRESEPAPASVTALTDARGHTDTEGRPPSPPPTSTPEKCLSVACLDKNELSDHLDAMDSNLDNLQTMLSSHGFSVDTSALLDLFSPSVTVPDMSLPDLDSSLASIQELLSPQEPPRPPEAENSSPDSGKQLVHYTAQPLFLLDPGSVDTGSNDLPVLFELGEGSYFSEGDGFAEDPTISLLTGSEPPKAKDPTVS

Assay [5] in a line: ATG_MRE_CIS: Attagene CIS-FACTORIAL HepG2 Assay for human Metal Responsive Element (MRE) (AID 2282954). The following applies: HepG2 MRE cis-reporter transcription, Attagene multiplex; actives raise or lower the signal. The gist of the method: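 Endogenous MRE-dependent transcription read as reporter mRNA in transiently transfected human HepG2 cells at 24 h. RNA reverse-transcribed, PCR-amplified, labelled and resolved by capillary electrophoresis; gain or loss relative to DMSO.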

The target of assay [6] is Paired box protein Pax-6 (Homo sapiens) (UniProt P26367). Nature of the assay: ATG_Pax6_CIS: Attagene CIS-FACTORIAL HepG2 Assay for human Paired Box 6 (PAX6) (AID 2282956). The following applies: HepG2 CIS-FACTORIAL PAX6 reporter transcription, RNA readout; actives raise or lower the signal. The method, boiled down:
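Fluorescent RT-PCR products separated by capillary electrophoresis report PAX6-linked promoter mRNA in HepG2 cells 24 h post-dose. Curves fitted bidirectionally, DMSO as negative control.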

Assay [7] can be described thus: ATG_PXRE_CIS: Attagene CIS-FACTORIAL HepG2 Assay for human Pregnane X Receptor Element (PXRE) (AID 2282957). The following applies: HepG2 Attagene CIS-FACTORIAL PXRE reporter, mRNA; actives raise or lower the signal. The method, boiled down:
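Reporter transcripts under endogenous PXR-responsive cis-regulation quantified from total RNA of transfected HepG2 cells 24 h post-dosing, via RT-PCR with fluorescent primer extension and capillary electrophoresis. Gain or loss of signal fitted against DMSO baseline.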

Assay [8] can be described thus: ATG_PPRE_CIS: Attagene CIS-FACTORIAL HepG2 Assay for human Peroxisome Proliferator-activated Response Element (PPRE) (AID 2282958). The following applies: HepG2 PPRE cis-element reporter, Attagene transcription factor profiling; actives raise or lower the signal. The method, boiled down: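 Cells are first transfected transiently with the multiplexed reporter library, then dosed for 24 h. Total RNA is reverse-transcribed, amplified, fluorescently end-labeled and HpaI-cut before capillary electrophoresis; activity is fitted bidirectionally against DMSO controls.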

Assay [9] can be described thus: ATG_RORE_CIS: Attagene CIS-FACTORIAL HepG2 Assay for human RAR-related Orphan Receptor Element (RORE) (AID 2282959). The following applies: HepG2 Attagene cis-factorial RORE reporter, mRNA; actives raise or lower the signal. The method, boiled down:
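Cells were HepG2 carrying transfected cis-regulated reporter constructs, dosed for 24 hours. Total RNA was reverse-transcribed and reporter cDNA amplified, fluorescently labeled and sized by capillary electrophoresis. Activity was fitted bidirectionally relative to DMSO.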

A short description of assay [10]: ATG_Sox_CIS: Attagene CIS-FACTORIAL HepG2 Assay for human SRY-box transcription factor (SOX) (AID 2282960). The following applies: HepG2 Attagene cis-factorial SOX reporter, mRNA; actives raise or lower the signal. The method, boiled down:
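Transient MRTU transfection of HepG2; 24 h compound incubation; TriZol RNA, oligo(dT) RT, PCR, 6-FAM primer extension, HpaI cut, CE. Bidirectional fit, DMSO = baseline.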

Assay [11] has as its target Transcription factor Sp1 (Homo sapiens) (UniProt P08047). Nature of the assay: ATG_Sp1_CIS: Attagene CIS-FACTORIAL HepG2 Assay for human Specificity Protein 1 (Sp1) (AID 2282961). The following applies: HepG2 Sp1 cis-reporter transcription, actives raise or lower the signal. The gist of the method: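 Endogenous Sp1 activity was gauged in human liver HepG2 cells bearing transfected reporter units under a cis-regulating promoter. After 24 h dosing, reporter mRNA was quantified by RT-PCR with capillary electrophoresis, and activity fitted bidirectionally versus DMSO.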

Assay [12] in a line: ATG_SREBP_CIS: Attagene CIS-FACTORIAL HepG2 Assay for human Sterol Regulatory Element Binding (SREBP) (AID 2282962). The following applies: HepG2 Attagene cis-factorial SREBP reporter, mRNA; actives raise or lower the signal. The gist of the method: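 Endogenous factor activity is measured in HepG2 through multiplexed reporter units under cis-element control. Following a 24 h incubation, reporter transcripts are reverse-transcribed, PCR-amplified and sized by capillary electrophoresis; activity is fitted in both directions relative to DMSO.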

Assay [13] has as its target Signal transducer and activator of transcription 3 (Homo sapiens) (UniProt P40763). Put plainly: ATG_STAT3_CIS: Attagene CIS-FACTORIAL HepG2 Assay for human Signal Transducer and Activator of Transcription 3 (STAT3) (AID 2282963). The following applies: HepG2, Attagene cis-factorial STAT3 reporter transcription; actives raise or lower the signal. The gist of the method:
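Readout is reporter transcript quantified by RT-PCR and capillary electrophoresis, with 6-FAM primer extension and HpaI digestion. Total RNA is taken 24 h after dosing transiently transfected HepG2 carrying cis-regulated reporter units. Bidirectional fit against DMSO.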

The nature of assay [14]: ATG_TA_CIS: Attagene CIS-FACTORIAL HepG2 Assay for human TA Basal Promoter (AID 2282964). The following applies: HepG2 Attagene CIS-factorial TA basal promoter reporter; actives raise or lower the signal. The method, boiled down:
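Multiplexed mRNA reporter assay, HepG2, 24 h. Reporter cDNA amplified, 6-FAM primer-extended, HpaI-cut, CE-sized; DMSO = negative control and baseline.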

Assay [15] can be described thus: ATG_TCF_b_cat_CIS: Attagene CIS-FACTORIAL HepG2 Assay for human T-Cell-Factor with beta-catenin (TCF/b-cat) (AID 2282965). The following applies: HepG2 TCF/beta-catenin cis-reporter transcription, actives raise or lower the signal. The method, boiled down:
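Measured: reporter mRNA in HepG2 transiently transfected with cis-promoter reporter units, 24 h after chemical addition. Fitting was bidirectional, DMSO as negative control.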

Assay [16] can be described thus: ATG_M_06_CIS: Attagene CIS-FACTORIAL HepG2 Assay for M06 Transcription Factor (Internal Marker) (AID 2282950). The following applies: HepG2 Attagene CIS-FACTORIAL M06 internal marker reporter; actives raise or lower the signal. The method, boiled down: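 Fluorescence-labelled RT-PCR products from cis-promoter reporter units, cut with HpaI and resolved by capillary electrophoresis, give the signal. Cells are human HepG2, dosed for 24 h. Serves as background control, fitted relative to DMSO.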

The target in assay [17] is Hypoxia-inducible factor 1-alpha (Homo sapiens) (UniProt Q16665). Nature of the assay: ATG_HIF1a_CIS: Attagene CIS-FACTORIAL HepG2 Assay for human Hypoxia Inducible Factor 1 (HIF1A) (AID 2282951). The following applies: HepG2 Attagene cis-factorial HIF1a reporter transcription; actives raise or lower the signal. The gist of the method: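 Measures endogenous transcription-factor activity through cis-regulated reporter mRNA in HepG2. Cells dosed 24 h; transcripts quantified by RT-PCR with 6-FAM-labelled products separated by capillary electrophoresis; DMSO serves as negative control.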
Hypoxia-inducible factor 1-alpha (Homo sapiens), sequence (Q16665 whole entry, looked up): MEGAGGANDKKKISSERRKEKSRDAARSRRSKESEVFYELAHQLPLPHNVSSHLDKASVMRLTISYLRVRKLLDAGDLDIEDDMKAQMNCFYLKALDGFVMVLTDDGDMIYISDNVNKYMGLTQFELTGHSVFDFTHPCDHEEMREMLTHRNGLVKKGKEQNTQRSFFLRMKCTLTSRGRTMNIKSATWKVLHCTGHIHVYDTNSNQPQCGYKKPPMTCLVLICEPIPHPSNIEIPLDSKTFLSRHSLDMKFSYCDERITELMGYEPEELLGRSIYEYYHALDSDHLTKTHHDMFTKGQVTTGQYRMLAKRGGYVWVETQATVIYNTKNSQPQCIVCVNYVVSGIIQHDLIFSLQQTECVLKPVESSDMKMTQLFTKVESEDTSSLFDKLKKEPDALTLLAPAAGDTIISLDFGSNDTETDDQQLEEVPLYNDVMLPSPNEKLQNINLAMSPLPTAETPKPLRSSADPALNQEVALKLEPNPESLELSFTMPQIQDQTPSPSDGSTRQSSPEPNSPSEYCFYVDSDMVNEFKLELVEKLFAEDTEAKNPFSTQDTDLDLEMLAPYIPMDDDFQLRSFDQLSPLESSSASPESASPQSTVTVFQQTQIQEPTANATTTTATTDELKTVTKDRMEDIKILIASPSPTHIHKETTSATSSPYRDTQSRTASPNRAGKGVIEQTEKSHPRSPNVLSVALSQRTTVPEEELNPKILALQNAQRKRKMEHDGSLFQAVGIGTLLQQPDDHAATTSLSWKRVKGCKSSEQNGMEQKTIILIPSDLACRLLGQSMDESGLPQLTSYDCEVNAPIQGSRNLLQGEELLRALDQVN

Assay [18] can be described thus: ATG_PBREM_CIS: Attagene CIS-FACTORIAL HepG2 Assay for human Phenobarbital-responsive Enhancer Module (PBREM) (AID 2282955). The following applies: HepG2 PBREM cis-reporter, Attagene multiplexed transcription; actives raise or lower the signal. The gist of the method: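 Fluorescence of labelled reporter cDNA fragments, resolved by capillary electrophoresis, gives mRNA induction in transfected HepG2 cells treated for 24 h; DMSO serves as negative control and baseline.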

Each structure is given as a SMILES string. The source made the active and inactive calls. How the source made its calls: active means hit-call score of the fitted dose curve at least 0.9, where 1 is the maximum; inactive means score below 0.9.

Transcription factor Sp1 (Homo sapiens), sequence (P08047 whole entry, looked up): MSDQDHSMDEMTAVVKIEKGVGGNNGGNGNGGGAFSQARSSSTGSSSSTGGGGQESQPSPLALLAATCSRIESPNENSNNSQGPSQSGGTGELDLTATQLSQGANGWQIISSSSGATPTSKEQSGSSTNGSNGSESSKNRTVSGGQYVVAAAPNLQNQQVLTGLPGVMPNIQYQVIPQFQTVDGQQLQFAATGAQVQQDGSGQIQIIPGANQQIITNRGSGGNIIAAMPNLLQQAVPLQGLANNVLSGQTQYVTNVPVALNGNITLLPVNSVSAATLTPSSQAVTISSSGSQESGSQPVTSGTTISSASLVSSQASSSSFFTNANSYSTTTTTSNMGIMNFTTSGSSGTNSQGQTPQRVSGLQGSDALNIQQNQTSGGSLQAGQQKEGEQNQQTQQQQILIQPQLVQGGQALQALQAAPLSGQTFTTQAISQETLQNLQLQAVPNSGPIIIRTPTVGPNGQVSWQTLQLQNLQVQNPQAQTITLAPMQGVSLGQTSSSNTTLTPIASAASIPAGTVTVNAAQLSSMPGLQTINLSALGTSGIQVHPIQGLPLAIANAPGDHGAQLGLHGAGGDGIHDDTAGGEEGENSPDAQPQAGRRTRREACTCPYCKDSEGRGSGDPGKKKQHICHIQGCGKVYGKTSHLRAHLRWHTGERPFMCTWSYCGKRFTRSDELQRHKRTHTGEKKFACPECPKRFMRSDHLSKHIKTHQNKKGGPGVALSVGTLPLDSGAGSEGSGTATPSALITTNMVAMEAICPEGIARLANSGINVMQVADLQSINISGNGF
Signal transducer and activator of transcription 3 (Homo sapiens), sequence (P40763 whole entry, looked up): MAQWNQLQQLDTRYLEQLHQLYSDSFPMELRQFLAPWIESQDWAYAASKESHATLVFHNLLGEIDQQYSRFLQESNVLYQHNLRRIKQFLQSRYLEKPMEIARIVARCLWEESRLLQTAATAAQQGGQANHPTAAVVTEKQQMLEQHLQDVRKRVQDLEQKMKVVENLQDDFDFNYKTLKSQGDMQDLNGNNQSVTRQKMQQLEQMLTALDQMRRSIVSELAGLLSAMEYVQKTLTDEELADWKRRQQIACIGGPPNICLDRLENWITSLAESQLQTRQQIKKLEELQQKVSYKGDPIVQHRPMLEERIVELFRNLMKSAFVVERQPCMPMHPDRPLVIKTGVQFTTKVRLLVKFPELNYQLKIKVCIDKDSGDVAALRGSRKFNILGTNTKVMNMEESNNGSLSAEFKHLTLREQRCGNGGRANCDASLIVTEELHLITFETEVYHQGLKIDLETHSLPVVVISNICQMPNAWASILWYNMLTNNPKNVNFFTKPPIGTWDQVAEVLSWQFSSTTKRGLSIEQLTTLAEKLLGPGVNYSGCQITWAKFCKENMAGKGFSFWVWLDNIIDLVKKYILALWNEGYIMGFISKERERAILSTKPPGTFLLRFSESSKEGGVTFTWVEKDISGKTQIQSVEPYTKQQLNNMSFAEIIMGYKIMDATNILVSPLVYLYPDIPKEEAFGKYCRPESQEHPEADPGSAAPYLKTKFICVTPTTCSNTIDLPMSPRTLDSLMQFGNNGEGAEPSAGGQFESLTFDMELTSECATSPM
Paired box protein Pax-6 (Homo sapiens), sequence (P26367 whole entry, looked up): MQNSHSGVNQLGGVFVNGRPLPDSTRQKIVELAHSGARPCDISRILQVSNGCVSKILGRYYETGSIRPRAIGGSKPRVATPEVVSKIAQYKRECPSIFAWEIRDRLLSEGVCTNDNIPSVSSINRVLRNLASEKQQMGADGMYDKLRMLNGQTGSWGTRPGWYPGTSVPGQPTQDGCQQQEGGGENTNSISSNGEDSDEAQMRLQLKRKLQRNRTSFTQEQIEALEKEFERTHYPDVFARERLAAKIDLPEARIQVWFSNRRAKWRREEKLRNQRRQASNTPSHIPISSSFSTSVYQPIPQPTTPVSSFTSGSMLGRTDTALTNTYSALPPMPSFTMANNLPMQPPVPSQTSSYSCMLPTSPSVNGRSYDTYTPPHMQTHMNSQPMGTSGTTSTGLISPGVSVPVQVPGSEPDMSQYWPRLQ

As a reminder, the AC50 is the midpoint of the concentration-response curve, whichever way the signal moves. As to `COC(=O)C=C(C)CCC=C(C)C`, the compound was called inactive in assay [1], in [2], in [3], in assay [4], in assay [5] and in assay [6]. Also, the call in assay [8], in assay [9], in [10], in assay [11], in assay [12] and in [13] was inactive. Also, the result in assay [14] and in assay [15] was inactive. In addition, the AC50 in [7] is 7.51 µM (active).
`c1ccc2[nH]cnc2c1`: the compound was called inactive in [1], in [16], in assay [17], in [3], in assay [4] and in assay [5]. For the same compound, the result in assay [6], in assay [7], in assay [8], in assay [9], in [11] and in assay [12] was inactive. The call in assay [13], in assay [14] and in assay [15] was inactive.
As for `Cc1[nH]c(=O)c(C#N)cc1-c1ccncc1`, the compound was classed as inactive in assay [1], in [2], in [16], in assay [3], in assay [4] and in assay [5]. For the same compound, the outcome in assay [18], in assay [6], in assay [7], in assay [8], in assay [9] and in assay [10] was inactive. Further, the result in assay [11], in assay [12], in [13] and in [14] was inactive.
In the case of `COc1cc(Cl)c(OC)cc1N`, the result in [1], in assay [2], in assay [16], in [17], in [4] and in assay [5] was inactive. Besides, the result in assay [6], in assay [10], in assay [11], in assay [12], in assay [13] and in assay [14] was inactive. In addition, in assay [7], the AC50 is 62.4 µM (active).
For the compound `COCCOC(=O)c1ccccc1C(=O)OCCOC`, the result in assay [1], in assay [2], in [16], in [17], in assay [4] and in assay [5] was inactive. For the same compound, the result in assay [18], in assay [6], in [8], in assay [9], in [10] and in assay [11] was inactive. The result in assay [12], in [13], in [14] and in [15] was inactive. Also, the AC50 in assay [7] is 120 µM (active).
On to `C#CC(C)(O)CC(C)C` (configuration not stated), for which the compound was called inactive in [2], in assay [17], in assay [3], in assay [5], in assay [18] and in assay [6]. Also, the compound was called inactive in assay [7], in [9], in assay [10], in assay [11], in assay [12] and in assay [13]. Besides, the call in [14] and in [15] was inactive.
In the case of `CCCCOC(=O)CCCCCCCC(=O)OCCCC`, the call in assay [1], in [2], in [16], in [17], in assay [4] and in assay [5] was inactive. In addition, the outcome in assay [18], in assay [6], in [7], in [8], in [9] and in assay [11] was inactive. For the same compound, the compound was called inactive in [12], in [13] and in assay [14].
For the compound `COc1cc(CCC(C)=O)ccc1O`, the call in assay [1], in assay [16], in assay [17], in assay [3], in [4] and in assay [5] was inactive. For the same compound, the outcome in assay [18], in assay [6], in assay [7], in assay [8], in assay [9] and in assay [10] was inactive. Besides, the outcome in assay [11], in assay [12], in [13], in [14] and in [15] was inactive.
